Inconclusive results are not listed. Values without a mark were called inactive. Active and inactive are the calls of the source. The call rests on the fitted dose curve; in most records, active means well fitted inhibition curve with a large enough effect; inconclusive means small, poorly fitted or top-dose-only effect, or effect the other way; inactive means flat fitted curve, though single readings scatter.
biological target: Ubiquitin carboxyl-terminal hydrolase 2 (Homo sapiens) (UniProt O75604); assay: Confirmation Assay for Inhibitors of Ubiquitin-specific Protease USP2a Using CHOP2 as the Reporter; details: USP2 core, Ub-CHOP2 coupled reporter fluorescence; series mostly up to 38.3 µM; activity change, negative = inhibition: at the top concentration; further: nearly all actives have a fitted effect of over 55% in size;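 on activity change, negative = inhibition: plate controls were DMSO wells for no effect and full inhibition by NEM control for full effect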
Sequence (O75604 whole entry, looked up): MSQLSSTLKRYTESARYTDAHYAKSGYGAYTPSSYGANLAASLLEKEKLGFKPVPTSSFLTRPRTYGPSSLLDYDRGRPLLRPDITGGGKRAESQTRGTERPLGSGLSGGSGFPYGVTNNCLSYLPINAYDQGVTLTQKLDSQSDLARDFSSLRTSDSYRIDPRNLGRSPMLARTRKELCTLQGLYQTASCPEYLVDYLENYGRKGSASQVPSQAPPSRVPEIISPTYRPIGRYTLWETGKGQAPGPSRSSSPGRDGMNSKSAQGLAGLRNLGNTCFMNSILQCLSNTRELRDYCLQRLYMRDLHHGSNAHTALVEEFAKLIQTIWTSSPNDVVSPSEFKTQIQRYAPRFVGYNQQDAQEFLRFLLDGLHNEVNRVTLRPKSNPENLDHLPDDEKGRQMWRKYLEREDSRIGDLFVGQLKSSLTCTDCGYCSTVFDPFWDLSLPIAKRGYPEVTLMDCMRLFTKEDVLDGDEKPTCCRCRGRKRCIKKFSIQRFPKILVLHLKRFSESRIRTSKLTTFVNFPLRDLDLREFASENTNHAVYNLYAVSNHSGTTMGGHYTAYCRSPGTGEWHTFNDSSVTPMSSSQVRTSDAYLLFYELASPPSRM
In short: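 USP2 core (10 nM final) was preincubated with compound for 30 min at RT in Tris-HCl pH 8.0, CaCl2, beta-mercaptoethanol, CHAPS. Ub-CHOP2 and reporter substrate (25 nM final each) were added, and fluorescence (Ex 485/Em 531 nm) was read after 60 min.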
Potency means the concentration at half of the fitted maximal effect.

SMILES	activity change, negative = inhibition [%]	Potency
CCOC(=O)Nc1ccc(S(=O)(=O)Nc2cc(C)nc(C)n2)cc1	1.06	
NC1=NC2(CCC(c3ccccc3)CC2)n2c(nc3ccccc32)N1 (stereo not given)	1.88	
O=C(Cc1ccccc1)Nc1cccc(N2CCCC2)c1	-9.77	
CC(=O)Nc1ccc(Nc2cc(C)nc(Nc3ccc(NC(C)=O)cc3)n2)cc1	-0.465	
COc1ccc(-c2[nH]ncc2/C=C(/C#N)C(=O)NC2CCCCC2)cc1	5.96	
O=C(COC(=O)/C=C/c1ccc(Cl)cc1)NC1CC1	0.196	
CCOC(=O)c1[nH]c2ccc(OC)cc2c1NC(=O)CCN1CCCC(C)C1 (stereo not given)	-2.89	
COc1ccc(N(C(=O)C(C)C)S(=O)(=O)c2ccc(Cl)cc2)cc1	0.439	
COc1cc(C)ccc1OCCOc1cc(C)ccc1Cl	6.42	
CCOc1cc(/C=C2\C(=O)N(c3nc(-c4ccc(Br)cc4)cs3)N=C2c2ccccc2)ccc1O		4.65 µM (active)
O=C(N/N=C/C=C/c1ccccc1)c1ccncc1	1.99	
CCC1=[N+](CC(=O)c2ccc(Br)cc2)CCn2c(C)ccc21	3.43	
CC(C)Cn1c(SCC(N)=O)nnc1-c1cccc(S(=O)(=O)N2CCOCC2)c1	3.21	
COc1ccc(CN(Cc2cc3cc(C)ccc3[nH]c2=O)C(=O)N(C)C)cc1	0.163	
COc1ccc(-c2cc(C(F)(F)F)nc(S(C)(=O)=O)n2)cc1	-3.75	
O=C1CC(Nc2ccc(N3CCOCC3)cc2)C(=O)N1c1cccc(C(F)(F)F)c1 (stereo not given)	0.199	
Nc1cc(=O)[nH]c(SCc2cccc(Cl)c2)n1	2.19	
Cc1cc2c(c(=O)n1CC1CCCO1)C(c1ccco1)C(C#N)=C(N)O2 (stereo not given)	6.21	
CCCC(=O)Nc1ccc(N2CCN(C(=O)c3cc4ccccc4o3)CC2)cc1	4.98	
CCn1nc(C(=O)N[C@@H](CCSC)c2nc3ccccc3[nH]2)c2ccccc2c1=O	-1.26	

SMILES	activity change, negative = inhibition [%]	Potency
CCOC(=O)c1ccc(NC(=O)C2=C(C)Nc3nc(CCCO)nn3C2c2cccc(C)c2)cc1 (stereo not given)	-2.56	
CC1(C(=O)O)Sc2[nH]c(=O)sc2C2c3ccccc3OC(=O)C21 (stereo not given)	-1.68	
Cc1c(O)c(CN2CCCC2)cc2c3c(c(=O)oc12)CCC3	-1.61	
CCCCOC1(c2ccccc2)NC(=S)NN=C1c1ccccc1 (stereo not given)	2.46	
CC(=O)c1ccc(NC(=O)CC(NCCC2=CCCCC2)C(=O)O)cc1 (stereo not given)	-0.641	
CCCCCCCCCCC[N+](C)(C)CC/C=C1/c2ccccc2Sc2ccc(Cl)cc21		9.27 µM (active)
COc1ccc2cc(CN(C(=O)Nc3ccccc3)C3CCCC3)c(=O)[nH]c2c1	-2.43	
COc1cc(C(=O)OC2CCCCC2=O)cc(OC)c1C (stereo not given)		11.7 µM (active)
Cc1sc2nc(CN3CCN(c4ccc(O)cc4)CC3)[nH]c(=O)c2c1C	-4.34	
O=C(Nc1cccc(S(=O)(=O)NC2=NCCC2)c1)c1cc(-c2ccco2)nc2ccccc12		16.5 µM (active)
Cc1cc(SCC(=O)Nc2ccccc2)nc(C)n1	-0.745	
CCOc1cccc(NC(=O)/C(C#N)=C\c2cn(CC(=O)O)c3ccccc23)c1	2.89	
C=CCNCCOCCOc1ccccc1-c1ccccc1	-4.65	
CCn1c(COc2ccccc2)nnc1SCC(=O)CC(=O)Nc1ccccc1OC	-1.21	
CCCCC(CC)CN=C(N)NC(N)=NCCCCCCN=C(N)NC(N)=NCC(CC)CCCC (stereo not given)		4.65 µM (active)
C=CC#CC[N+]1(CC#Cc2ccccc2)CCOCC1		3.69 µM (active)
Cc1ccccc1C(=O)Nc1ccc2nc3n(c(=O)c2c1)CCC3	-1.25	
CC(C)CC(=O)Nc1cccc(-c2nc3ccccc3o2)c1	-1.67	
Cc1cccc2c1N(CCCOc1ccc(C(C)(C)C)cc1)C(=O)C2=O	-3.62	
CCc1sc(/C=C(/C#N)C(N)=S)cc1[N+](=O)[O-]	-3.59	
